This passage reports inhibition results from PubChem BioAssay AID485275 (NMMLSC, 2010).

Molecules are shown by their SMILES. Out of some 330,000 compounds screened, about 1,400 (0.42%) were called active.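 How the source made its calls: active means plate passing quality check with inhibition over a set limit, or well fluorescence over plate mean plus 4 SD; inactive means the rest.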 Shown is part of a subset that was picked to be rich in actives.

The assay is described as follows: inhibitors of Candida efflux pumps in yeast, primary screen, S. cerevisiae, Nile Red, multiplex (AID 485275).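 Further: Nile Red retained in pooled yeast measured as flow cytometry median fluorescence; 0% = buffer negative control and 100% = Enniatin B positive control; higher means more Nile Red kept so more efflux inhibition.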 To be noted: S. cerevisiae Candida pump triplex, at 10 µM, active compounds read high.
`CCCc1nnc(SCC(=O)Nc2ccc(C(=O)OCC)cc2)o1`: the inhibition is 2.83% (active).

On to `CCCn1nc(C(=O)NNC(=O)CCOc2ccccc2OCC)c2ccccc2c1=O`, for which the inhibition is -0.08% (inactive).

Consider `CCN(CC)CCn1c2c(c(SCC(=O)Nc3ccc(C(C)C)cc3)nc1=O)CCC2`, for which the inhibition is -0.06% (inactive).

In the case of `CN1CCN(S(=O)(=O)c2ccc(NC(=O)C3CCCO3)cc2)CC1` (stereo unspecified), the inhibition was -0.16% (inactive).

Regarding `Cc1ccc2[nH]c(=O)c(CN3CCCCC3)c(-c3ccccc3)c2c1`, the inhibition was 0.13% (inactive).

Consider `CCOc1ccc(NC(=O)CN(C)C(=O)COc2cccc(CC)c2)cc1OCC`, for which the inhibition was 0.06% (inactive).

Consider `CSc1cccc(NC(=O)C2CCCN2S(=O)(=O)c2ccc3c(c2)CCC(=O)N3)c1` (stereo unspecified), for which the inhibition was 0.16% (inactive).

Take `O=C(Cc1ccc(Br)cc1)N1CCN(c2ccccn2)CC1`: the inhibition is 11.1% (active).

Consider `CCCCN(C(=O)C(CCSC)N1C(=O)c2ccccc2C1=O)c1c(N)n(CCC)c(=O)[nH]c1=O` (stereo unspecified), for which the inhibition is -0.17% (inactive).

Regarding `COC(C(=O)Nc1ccc(C(C)=O)cc1)c1ccccc1` (stereo unspecified), the inhibition was -0.08% (inactive).

In the case of `Cc1ccc(S(=O)(=O)N2CC(C)N(S(C)(=O)=O)C2)cc1` (stereo unspecified), the inhibition is -0.07% (inactive).

As for `O=C(c1cc(-c2ccco2)nc2ccccc12)N(Cc1nnc(-c2ccc(Cl)cc2)o1)C1CC1`, the inhibition was 0.11% (inactive).

With `O=C(NCCC1CCCCN1S(=O)(=O)c1cccs1)C(=O)Nc1ccc(F)cc1F` (stereo unspecified), the inhibition is 0.02% (inactive).

On to `COc1ccc(/C=C(\C#N)c2c[nH]c3ccccc23)cc1`, for which the inhibition was 0.35% (inactive).

As to `CCN1CCN(c2ccc(S(=O)(=O)N3CCCCC3)cc2NC(=O)Cc2c(Cl)cccc2Cl)CC1`, the inhibition was -0.36% (inactive).

Consider `Cc1ccc(NC(=O)c2ccc(Cl)nc2)cc1S(=O)(=O)N1CCOCC1`, for which the inhibition is 0.15% (inactive).

Take `COc1ccc(N(CC(=O)NCC2CCCO2)C(=O)CCC(=O)Nc2nccs2)c(OC)c1` (stereo unspecified): the inhibition is 0.02% (inactive).

Consider `CCn1c(=O)c(C(=O)NCc2ccc3c(c2)OCO3)c(O)c2ccccc21`, for which the inhibition was -0.11% (inactive).

Consider `C/C(N)=C(/C#N)C(=O)COC(=O)c1cc(-c2cccc(Br)c2)nc2ccccc12`, for which the inhibition was 37.8% (active).

`O=c1c2ccccc2oc2nc(C3CCCCC3)n(Cc3ccco3)c(=O)c12`: the inhibition is -0.05% (inactive).

For the compound `CCNc1c(NS(=O)(=O)c2ccc(C3CCCCC3)cc2)c(=O)oc2ccccc12`, the inhibition is 1.37% (active).

For `CCCCN1C(=O)/C(=C/C=C2/C=Cc3ccccc3N2CC)SC1=S`, the inhibition is 1% (active).

On to `CCCCC(NS(=O)(=O)c1ccc(C)cc1)C(=O)Oc1ccc2c3c(c(=O)oc2c1)CCC3` (stereo unspecified), for which the inhibition is 0.09% (inactive).

With `CCOc1ccc(NC(=O)c2cccc3c2C(=O)N(CC2CCCO2)C3)cc1` (stereo unspecified), the inhibition is 0.06% (inactive).

Regarding `C=CC[n+]1c(-c2ccc(C)cc2)csc1NNC(=O)Nc1ccccc1`, the inhibition is -0.18% (inactive).

Take `O=C(Cn1c(COc2ccccc2)nc2ccccc21)Nc1cc(Cl)c(Cl)cc1Cl`: the inhibition is 0.72% (active).

For orientation: inhibition means the relative decrease from the control value, in per cent.
